Measured values reported in PubChem BioAssay (NCATS).
Unmarked numbers belong to inactive results. Where a call stands in place of a potency, no number is given. Active and inactive are the calls of the source. Calls follow the shape of the dose curve; as a rule, active = well fitted inhibition curve with a large enough effect; inconclusive = small, poorly fitted or top-dose-only effect; inactive = flat fitted curve, though single readings scatter.

tested on: Nanoluciferase (engineered Oplophorus gracilirostris luciferase); experiment: Primary Nanoluciferase (NLuc) qHTS assay for identification of artifact compounds. (AID 1845222); conditions: NLuc-conditioned medium, Nano-Glo luminescence, 5 min; series mostly up to 54.1 µM;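 also: NLuc secreted into diluted conditioned medium of S16 cells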
Method in brief: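 S16 cell supernatant NLuc, 1:55; cpds qHTS; 15 min RT dark; Nano-Glo substrate 1:100, 5 min; luminescence; Hill fit of % inhibition.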

Row | Structure (SMILES) | Potency | activity, negative = inhibition
1 | COc1cc(/C=C2\CC[C@H]3COC[C@@H](c4cc(F)c(F)c(F)c4)N3C2=O)ccc1-n1cnc(C)c1 | inactive | –
2 | CNC(=O)c1cc(Oc2ccc(NC(=O)c3cccc(C(F)(F)F)c3)cc2)ccn1 | inactive | –
3 | COc1cccc(OCCCN)c1-c1cc(Nc2cnc(C#N)cn2)n[nH]1 | inactive | –
4 | COC(=O)C[C@H]1C(C)(C)[C@H](OC(=O)c2ccccc2)C2CC3=C4CC(=O)O[C@@H](c5ccoc5)[C@]4(C)CCC3[C@@]1(C)C2=O (some centres undefined) | inactive | –
5 | OC[C@H]1O[C@@H](OC/C=C/c2ccc(O)cc2)[C@H](O)[C@@H](O)[C@@H]1O | inactive | –
6 | CC(C)(CO)c1cc2cc(NC(=O)C3(c4ccc5c(c4)OC(F)(F)O5)CC3)c(F)cc2n1CC(O)CO (centres undefined) | inactive | –
7 | C/C=C(\C)C(=O)O[C@H]1C[C@](C)(O)[C@H]2CC=C(C)[C@H]2[C@@H]2OC(=O)[C@H](C)[C@H]21 | inactive | –
8 | Nc1nc(OCc2cc(Br)cs2)c2[nH]cnc2n1 | inactive | –
9 | CC(C)(Cc1ccccc1)NCC(O)c1ccc(O)c(NS(C)(=O)=O)c1 (centres undefined) | inactive | –
10 | C=C1CCCC2(C)CCC(C(C)(C)OC3OC(C)C(O)C(O)C3OC(=O)/C(C)=C\C)CC12 (centres undefined) | inactive | –
11 | C=C1C(=O)OC2/C=C(\COC(C)=O)CC/C=C(\C=O)CC(OC(=O)CC(C)C)C12 (centres undefined) | inactive | –
12 | NC(=O)c1nc(Nc2ccccc2)sc1NC(=O)C1CCCCC1 | inactive | –
13 | CNCc1cc(-c2ccccc2F)n(S(=O)(=O)c2cccnc2)c1 | inactive | –
14 | O=C(CNC(=O)c1cccc(C(F)(F)F)c1)N[C@@H]1CCN(Cc2ccc(Cl)cc2)C1 | inactive | –
15 | CCCNCCc1ccc(NS(=O)(=O)c2ccc(OC(F)(F)F)cc2)cc1 | inactive | –
16 | CCOC(=O)CCNc1cc(N2CCc3ccccc3CC2)nc(-c2cccnc2)n1 | inactive | –
17 | NC(=O)CCCSc1nc(N)nc(-c2c(Cl)cc3c4c(cccc24)COC3)n1 | inactive | –

Row | Structure (SMILES) | Potency | activity, negative = inhibition
18 | C1=Cc2ccccc2C(=C2CCN(CCCCc3nn[nH]n3)CC2)c2ccccc21 | inactive | –
19 | C/C=C(/C)C(=O)O[C@H]1[C@H](OC(=O)/C(C)=C\C)[C@@]23C(CC1(C)C)[C@]1(CCC4[C@@]5(C)CC[C@H](O[C@@H]6O[C@H](C(=O)O)[C@@H](O)[C@H](O[C@@H]7O[C@H](CO)[C@H](O)[C@H](O)[C@H]7O[C@@H]7O[C@@H](C)[C@H](O)[C@@H](O)[C@H]7O[C@@H]7OC[C@@H](O)[C@H](O)[C@H]7O)[C@H]6O[C@@H]6O[C@H](CO)[C@H](O)[C@H](O)[C@H]6O)C(C)(C)C5CC[C@@]4(C)[C@]1(C)C[C@H]2O)O[C@H]3O (some centres undefined) | – | 3.76% [at 11.6 µM]
20 | O=C(NCc1ccccc1-c1ccccc1C(=O)NCCc1ccccn1)OCc1ccccc1 | inactive | –
21 | O=C(NCCCc1ccccc1)C1CCC(CNS(=O)(=O)c2cccc3nsnc23)CC1 (centres undefined) | inactive | –
22 | COc1cc(OC)c2c(=O)[nH]c(-c3cc(C)c(OCCO)c(C)c3)nc2c1 | inactive | –
23 | CC(C)(O)c1ccn2c(-c3ccc(F)c(-c4ccc(F)cc4C#N)c3)cnc2c1F | inactive | –
24 | C=CC(=O)N1CC(N2CCN(C(=O)CNc3cc(C4CC4)c(Cl)cc3O)CC2)C1 | inactive | –
25 | COc1ccc(NC(=O)C2C[C@H](C)CC[C@H]2C(C)C)cc1 (some centres undefined) | inactive | –
26 | Fc1ccc(-c2nc(C3CCNCC3)sc2-c2ccnc(NC3CC3)n2)cc1 | inactive | –
27 | O=C(Nc1ccc(-n2nc(C(F)(F)F)cc2C(F)(F)F)cc1)c1ccncc1F | inactive | –
28 | CC(=O)NC(C)c1cnc(-c2cnc(Oc3ccc(OC(C)C)cc3)s2)s1 (centres undefined) | inactive | –
29 | C=C1C(=O)OC2CC3(C)C(O)C(=O)C=C(C)C3CC12 (centres undefined) | inactive | –
30 | CC(=O)NCc1cccc(OC[C@@H](O)CNCCc2ccc(NS(=O)(=O)c3ccccc3)cc2)c1 | inactive | –
31 | Cc1c(C(=O)Nc2ccc(N3CCC(N4CCOCC4)CC3)c(C#N)c2)cnn1-c1ccc(Cl)cc1 | inactive | –
32 | CC(=O)O[C@@H]1CC[C@@]2(C)C(CC[C@]3(C)C2[C@H](O)C=C2[C@H]4[C@@H](C)[C@H](C)CC[C@]4(C)CC[C@]23C)[C@@]1(C)C(=O)O (some centres undefined) | inactive | –
33 | CCn1c(-c2nonc2N)nc2c(C#CCO)ncc(OCCCN)c21 | inactive | –
34 | C[C@@H]1O[C@@H](O[C@H]2[C@@H](OC(=O)[C@]34CCC(C)(C)CC3C3=CCC5[C@@]6(C)C[C@H](O)[C@H](O[C@@H]7O[C@H](CO)[C@@H](O)[C@H](O)[C@H]7O[C@@H]7OC[C@@H](O)[C@H](O)[C@H]7O)[C@@](C)(C(=O)O)C6CC[C@@]5(C)[C@]3(C)CC4)OC[C@H](O)[C@@H]2O)[C@H](O)[C@H](O)[C@H]1O[C@@H]1OC[C@@H](O)[C@H](O)[C@H]1O (some centres undefined) | – | 3.4% [at 11.6 µM]
